# Measurements from ChEMBL document CHEMBL1857833, “Screening and optimization of specific chemical series against human African Trypanosomiasis (HAT)”.
# The whole screen tested about 4,400 compounds, of which about 390 (8.9%) showed an effect of 50% or more. Only a selection was taken, and strong results are over-represented in it overall.
# System: Trypanosoma brucei
# Assay: DNDI: Inhibition of Human African Trypanosomiasis, SBRI 427, in vitro at 2 ug.mL-1
# Assay type: functional
row,Structure (SMILES),% inhibition
1,CCOc1cccc(-c2nc(CN(CCC#N)C3CCCCC3)co2)c1,18%
2,CCOc1ccccc1-c1nc(CN2CCC3(CC2)OCCO3)co1,1%
3,O/N=C(/c1ccnc(Oc2ccc(F)c(Cl)c2)c1)N1CCSC1,-2%
4,Cc1cc(Oc2ccc(/C(=N/O)N(C)Cc3cccnc3)cn2)cc(C(C)C)c1,12%
5,CC(C)COc1ncccc1/C(=N/O)N1CCC2CCCCC2C1 (centres undefined),-17%
6,Cn1nc(C(C)(C)C)cc1NCc1coc(-c2ccc(C(C)(C)C)cc2)n1,-5%
7,Cc1ccccc1CN/C(=N\O)c1ccnc(Oc2cccc3cccnc23)c1,43%
8,CCOc1ccccc1-c1nc(CN2CCN(c3cccc(C)c3)C(C)C2)co1 (centres undefined),-6%
9,CC(C)c1cccc(Oc2cc(/C(=N/O)NCc3ccncc3)ccn2)c1,10%
10,COc1cc(-c2nc(CN3CC[C@H]4CCCC[C@@H]4C3)co2)cc(OC)c1OC,-12%
11,COc1ccc(CNCc2coc(-c3cccs3)n2)cc1OC,-8%
12,O/N=C(/c1ccnc(Oc2cccc3ccccc23)c1)N1CCSC1,22%
13,O/N=C(\NC1CCCC1)c1ccc(Oc2cccc3c2CCCC3)nc1,97%
14,COc1cccc(-c2nc(CN3CCCCCCC3)co2)c1,31%
15,Cc1ccc(/C(=N/O)NCC(C)(C)C)c(OCc2cccc(F)c2)n1,96%
16,COc1ccc(Oc2nc(C)ccc2/C(=N/O)NCc2cc(F)cc(F)c2)cc1,-8%
17,CCN(Cc1ccccc1)Cc1coc(-c2cccc(F)c2)n1,14%
18,CC(NCc1coc(-c2cccs2)n1)C1CCCCC1 (centres undefined),-3%
19,O/N=C(/c1ccc(Oc2ccc3ccccc3c2)nc1)N1CCCCC1,12%
20,O/N=C(\NCc1cc(F)cc(F)c1)c1ccc(Oc2cccc(F)c2)nc1,42%
21,COc1cc(-c2nc(CN3CCCc4ccccc43)co2)cc(OC)c1OC,6%
22,CC(C)Oc1ccccc1Oc1ncccc1/C(=N/O)NCC1CCCO1 (centres undefined),-11%

row,Structure (SMILES),% inhibition
1,Fc1ccc(-c2nc(CNCC(c3ccccc3)c3ccccc3)co2)cc1,-33%
2,Cc1ccccc1CN/C(=N\O)c1cccnc1Oc1ccc(C(C)C)cc1,99%
3,O/N=C(\NCc1ccccn1)c1cccnc1Oc1ccc(F)cc1Cl,20%
4,Cc1ccc(Oc2ncccc2/C(N)=N/O)cc1,21%
5,O/N=C(\NC1CCCC1)c1ccc(Oc2c(F)c(F)cc(F)c2F)nc1,99%
6,Cc1cccc(Oc2nc(C)ccc2/C(=N/O)NCC(C)C)c1,94%
7,COc1cc(-c2nc(CN3CCN(c4cc(C)nc5ccccc45)CC3)co2)cc(OC)c1OC,10%
8,COC(CN(C)Cc1coc(-c2ccc(Br)cc2)n1)OC,4%
9,COc1cc(-c2nc(CNC[C@@H]3CC[C@H]4C[C@@H]3C4(C)C)co2)cc(OC)c1OC,11%
10,O/N=C(\NC1CCCC1)c1ccc(Oc2ccc(Cl)cc2)nc1,98%
11,CC(C)COc1ncccc1/C(=N/O)NCC(C)(C)C,95%
12,CCOc1ccc(Oc2cc(/C(=N/O)NC3CC(C)CC(C)(C)C3)ccn2)cc1 (centres undefined),29%
13,COc1ccc(Oc2nc(C)ccc2/C(=N/O)N(C)c2ccccc2)cc1,-6%
14,CC1CCC(N/C(=N\O)c2ccc(Oc3ccc(F)cc3)nc2)CC1 (centres undefined),16%
15,Cc1ccc(/C(=N/O)N2C(C)CCCC2C)c(Oc2ccc(F)cc2)n1 (centres undefined),28%
16,Cc1cc(C)cc(Oc2nc(C)ccc2/C(=N/O)NCCN2CCOCC2)c1,15%
17,Cc1ccc(-c2nc(CN(C)c3cccc(C)c3)co2)cc1,21%
18,Cc1ccccc1-c1nc(CNC2CCN(Cc3ccccc3)C2)co1 (centres undefined),30%
19,COc1ccc(-c2nc(CN(Cc3ccccn3)Cc3ccccn3)co2)cc1,46%
20,O/N=C(\NCc1ccccc1)c1cccnc1Oc1cc(Cl)ccc1Cl,100%
21,O/N=C(\NCc1ccncc1)c1ccc(Oc2ccc(Cl)cc2)nc1,-11%
22,Cc1ccc2cccc(Oc3cc(/C(=N/O)NCc4c(F)cccc4F)ccn3)c2n1,17%

row,Structure (SMILES),% inhibition
1,Brc1ccccc1-c1nc(CNCCN2CCCCC2)co1,-1%
2,CSc1ccc(Oc2nc(C)ccc2/C(=N/O)NCC2CC2)cc1C,14%
3,O/N=C(\NCc1cc(F)ccc1F)c1cccnc1Oc1ccc(F)cc1,-3%
4,CCOC(=O)N1CCN(Cc2coc(-c3ccccc3Cl)n2)CC1,8%
5,N#CCCN(Cc1coc(-c2ccc(Cl)cc2Cl)n1)C1CCCCC1,3%
6,O/N=C(/c1ccc(Oc2ccc3ccccc3c2)nc1)N1CCC2CCCCC2C1 (centres undefined),28%
7,COc1ccc(-c2nc(CNCCc3ccc(C)cc3)co2)cc1,-3%
8,C1=C(CCNCc2coc(-c3cccs3)n2)CCCC1,-10%
9,CCOc1ccc(-c2nc(CN3CCc4cc(OC)c(OC)cc4C3C(C)C)co2)cc1 (centres undefined),15%
10,Cc1cc(C)cc(Oc2ccc(/C(N)=N/O)cn2)c1,11%
11,Cc1ccc(Oc2nc(C)ccc2/C(=N/O)NCC(C)(C)C)c(C)c1,11%
12,CN(Cc1cccnc1)Cc1coc(-c2cccc(F)c2)n1,-1%
13,CC(C)(C)c1ccc(CNCc2coc(-c3cccc4ccccc34)n2)cc1,-1%
14,C=CCN(Cc1coc(-c2cccc(OC)c2)n1)c1ccccc1,35%
15,O/N=C(\NC1CCCCC1)c1ccnc(Oc2ccc(F)c(F)c2)c1,99%
16,CCN(Cc1ccccc1)Cc1coc(-c2cccc(OC)c2)n1,-7%
17,CCC(C)(C)N/C(=N\O)c1cccnc1OCC(C)(C)C,11%
18,Cc1cc(C)cc(Oc2ccc(/C(=N/O)N(C)C3CCCCC3)cn2)c1,-8%
19,CC(C)(C)COc1ncccc1/C(=N/O)NCC1CCCO1 (centres undefined),4%
20,COc1ccc(CN/C(=N\O)c2cccnc2Oc2ccc(SC)c(C)c2)cc1,4%
21,CCc1ccc(Oc2ccc(/C(=N/O)NCc3ccc(OC)cc3)cn2)cc1,22%
22,CCCCCCC(C)NCc1coc(-c2ccc(OC)cc2)n1 (centres undefined),65%

row,Structure (SMILES),% inhibition
1,CCOc1ccccc1CN/C(=N\O)c1cccnc1Oc1cc(Cl)ccc1Cl,100%
2,Clc1ccc(-c2nc(CNCCN3CCOCC3)co2)c(Cl)c1,0%
3,Cc1ccccc1-c1nc(CN(C)C2CCN(C)CC2)co1,28%
4,Cc1ccc(Oc2ccc(/C(=N/O)N3CCN(c4ccccc4)CC3)cn2)c(C)c1,18%
5,Oc1ccc(-c2nc(CNC3CCCCCCCCCCC3)co2)cc1,60%
6,COc1ccc(CN/C(=N\O)c2ccc(C)nc2OCc2ccccc2F)cc1,-1%
7,Cc1ccc(/C(=N/O)NC2CCCC2)c(Oc2ccc3oc4ccccc4c3c2)n1,99%
8,Clc1ccccc1-c1nc(CNC2CCN(Cc3ccccc3)CC2)co1,20%
9,O/N=C(\NCc1cccnc1)c1cccnc1Oc1ccccc1,8%
10,CCOc1ccc(-c2nc(CNCc3ccc(OC)cc3OC)co2)cc1,-17%
11,CCOc1cccc(-c2nc(CN(C)CC#N)co2)c1,15%
12,Cc1ccc(/C(=N/O)NC(C)C)c(Oc2cccc(C(C)C)c2)n1,7%
13,COC(=O)C1CCN(/C(=N\O)c2cccnc2OCC(F)(F)F)CC1,12%
14,Brc1ccc(-c2nc(CN3CCCCCC3)co2)cc1,72%
15,Cc1cc(N2CCN(Cc3coc(-c4cccc5ccccc45)n3)CC2)c2ccccc2n1,52%
16,CC(C)(C)c1ccc(-c2nc(CNC3CCN(Cc4ccccc4)C3)co2)cc1 (centres undefined),55%
17,C=CCc1ccc(Oc2nc(C)ccc2/C(=N/O)N2CCC(C(=O)OC)CC2)c(OC)c1,27%
18,CCCCN(CCC#N)Cc1coc(-c2ccccc2OCC)n1,-9%
19,COc1ccc(Oc2ncccc2/C(=N/O)NCc2cc(C)cc(C)c2)cc1,79%
20,Cc1ccc(Oc2ccc(/C(=N/O)Nc3ccccc3)cn2)c(C)c1,22%
21,Fc1ccccc1-c1nc(CNCC(F)(F)C(F)(F)F)co1,21%
22,COc1ccc(CN/C(=N\O)c2cccnc2Oc2ccc(C)c3c2CCC3)cc1,9%

row,Structure (SMILES),% inhibition
1,CSc1ccc(Oc2nc(C)ccc2/C(=N/O)n2nc(C)cc2C)cc1C,16%
2,O/N=C(\NC1CCCCC1)c1cccnc1Oc1c(F)cccc1F,99%
3,C=CCc1ccc(Oc2nc(C)ccc2/C(=N/O)NCC2CC2)c(OC)c1,44%
4,CCCN(CC)Cc1coc(-c2cccc(OCC)c2)n1,20%
5,COc1cc2c(cc1OC)C(C(C)C)N(Cc1coc(-c3ccc(F)cc3)n1)CC2 (centres undefined),5%
6,COc1ccc(CNCc2coc(-c3ccc(F)cc3)n2)cc1OC,-5%
7,CCN(Cc1ccccc1)Cc1coc(-c2ccccc2)n1,9%
8,O/N=C(\NCC1CCCO1)c1ccc(Oc2ccc(-n3ccnc3)cc2)nc1 (centres undefined),32%
9,COc1ccc(Oc2nc(C)ccc2/C(=N/O)N2CCSC2)cc1,27%
10,O/N=C(\NC1CCCCC1)c1ccnc(Oc2cccc3c2CCCC3)c1,99%
11,CC(NCc1coc(-c2cccc(F)c2)n1)C(C)(C)C (centres undefined),8%
12,COc1cc(C)ccc1Oc1nc(C)ccc1/C(=N/O)NCC(C)(C)C,99%
13,O/N=C(\NCCN1CCOCC1)c1ccc(Oc2ccc(Cl)cc2)nc1,-2%
14,CCOc1ccccc1Oc1ncccc1/C(=N/O)N1CCC=N1,13%
15,Cc1ccc(/C(=N/O)NCc2ccco2)c(Oc2cc(Cl)ccc2Cl)n1,62%
16,c1ccc(CN2CCC(NCc3coc(-c4cccc5ccccc45)n3)CC2)cc1,66%
17,CCN(CC)CCN(C)Cc1coc(-c2cccs2)n1,4%
18,Cc1ccc(-c2nc(CN3CCN(c4cc(C)nc5ccccc45)CC3)co2)cc1,12%
19,Clc1ccc(-c2nc(CN3CCN(c4ncccn4)CC3)co2)c(Cl)c1,58%
20,CCC(C)(C)N/C(=N\O)c1ccc(C)nc1Oc1cc(C)cc(C)c1,24%
21,Cc1cccc(Oc2ccc(/C(=N/O)NCc3cccnc3)cn2)c1,12%
